CYP2C19 act – increases human CYP2C19 enzyme activity. P33261. recombinant CYP2C19, luciferin-H EGE luminescence; active compounds read high; 0 = fully inhibited enzyme, 1 = untreated enzyme. activation factor at 5 µM. 96,000 tested, under 10 active;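 active = activation factor of at least 2 at 5 µM in the primary screen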;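 also: 0 = wells with 2.5 mM tranylcypromine and 1 = vehicle-only wells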
Target sequence (P33261 whole entry, looked up): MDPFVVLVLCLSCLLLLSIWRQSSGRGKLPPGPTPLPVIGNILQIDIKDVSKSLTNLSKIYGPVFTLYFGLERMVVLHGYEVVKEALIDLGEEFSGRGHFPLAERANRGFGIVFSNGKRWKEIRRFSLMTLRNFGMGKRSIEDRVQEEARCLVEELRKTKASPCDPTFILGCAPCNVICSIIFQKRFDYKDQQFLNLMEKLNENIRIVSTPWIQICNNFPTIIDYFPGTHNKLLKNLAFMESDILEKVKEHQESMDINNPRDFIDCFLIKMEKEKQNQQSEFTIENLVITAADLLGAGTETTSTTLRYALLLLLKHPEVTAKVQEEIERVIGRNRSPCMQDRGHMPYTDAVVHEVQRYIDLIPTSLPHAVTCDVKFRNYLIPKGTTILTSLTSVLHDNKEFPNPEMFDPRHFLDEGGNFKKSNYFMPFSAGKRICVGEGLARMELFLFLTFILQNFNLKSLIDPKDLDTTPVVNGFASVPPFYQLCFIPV
CYP2C19 inh – inhibitors of human CYP2C19. P33261. AID 778. inhibition, % at 5 µM. 21% of 96,000 active. CYP2C19 Supersomes, luciferin-H EGE luminescence, 30 min;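 active = CYP2C19 inhibition above a set limit at 5 µM in the primary screen, cut at about 50% in these data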;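 also: plate controls were negative control wells for no effect and 2.5 mM tranylcypromine positive control for full effect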
Pyk2 oligo antag – Pyk2 (human) oligomerization antagonism. Q293 cells, Pyk2 FERM NanoBiT luminescence; active compounds read low. z-score (the deposit names both 25 µM and 10 µM). 0.83% of 99,000 active;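 active = Z-score of -3 or lower, scaled per plate to the spread of control and sample wells; inactive = z-score above -3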;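 also: negative z-score means lost luminescence so less FERM oligomerization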
CYP2C9 inhib – inhibitors of human CYP2C9; CYP2C9 Supersomes, luciferin-H conversion, luminescence; inhibition, % at 5 µM; 20% of 96,000 active; AID 777;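 active = blocking of liver enzyme CYP2C9 beyond about 50% at 5 µM, limit read from the data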
CYP2C9 act – CYP2C9 (human) activation; P11712; recombinant CYP2C9, luciferin-H conversion, luminescence; active compounds read high; factor 1 = untreated enzyme, 0 = blocked; activation factor at 5 µM; 1.4% of 96,000 active;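 active = activation factor of 2 or more for CYP2C9 at a 5 µM dose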;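 also: 0 = sulfaphenazole-blocked wells and 1 = vehicle-only wells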
The depositor's hits bear a star; / = not tested or not shown. Rows were chosen to be rich in hits. Some 28% of all compounds tested hit in one or more screens of this group.

SMILES	CYP2C19 act	CYP2C19 inh	Pyk2 oligo antag	CYP2C9 inhib	CYP2C9 act
CSc1ccccc1-n1nnnc1SCC(=O)Nc1cc(C)ccc1C	0.7	31	-2	-208	3.1*
Cc1ccc(OCc2nnc(SCC(=O)Nc3ccc4c(c3)OCCO4)n2Cc2ccco2)cc1	0.6	44	1.8	69*	0.3
COc1ccccc1CNC(=O)C(C)NS(=O)(=O)c1ccc(Br)cc1 (stereo unspecified)	/	/	1.6	/	/
COc1cc(C2C3C(=O)N(Cc4ccccc4)C(=O)C3ON2c2ccccc2)cc(OC)c1OC (stereo unspecified)	0.4	57*	-0.07	26	0.7
Cn1cc(Br)c(C(=O)NNC(=O)c2cccc(Br)c2)n1	1.1	-10	-0.01	-87	1.9
O=C(O)c1cn(-c2ccc(F)c(F)c2)c2c(F)c(F)c(F)c(F)c2c1=O	0.9	9	0.08	7	0.9
Cc1cc(C)n(-c2c(F)c(F)c(CN3CCOCC3)c(F)c2F)n1	1	3	0.79	18	0.8
CCOC(=O)N1CCC(NC(=O)CN2C(=O)CSc3nc(C)cc(C)c32)CC1	0.4	61*	/	26	0.7
CCOC(=O)c1cnc(SCC(C)C)nc1N	0.5	50*	-0.8	50	0.5
CCOC(=O)CNC(=O)C1c2ccccc2C(=O)N(c2ccc(OC)cc2)C1c1ccc(OC)cc1 (stereo unspecified)	0.8	20	-0.01	20	0.8
CC(=O)N=c1sccn1CC(=O)c1ccc([N+](=O)[O-])cc1	0.8	24	0.05	14	0.9
CCCCCCCOC(=O)C1=C(C)Nc2ncnn2C1c1cccs1 (stereo unspecified)	0.3	74*	-1.4	64*	0.4
Cc1cc(C(=O)O)c(=O)[nH]c1C	1.1	-5	0.31	-7	1.1
CC1=C(C(=O)N2CCOCC2)C(c2ccccc2F)C2=C(CC(C)(C)CC2=O)N1 (stereo unspecified)	1.1	-14	-0.77	-1	1
CC1(C)Cc2nc(N)c(C(=O)NCCO)cc2CO1	1.1	-6	0.36	16	0.8
COc1cc2nc(N3CCN(C(=O)C4CCCO4)CC3)nc(N)c2cc1OC (stereo unspecified)	0.7	33	/	60*	0.4
c1ccc(-c2nc3cc4ccccc4cc3[nH]2)nc1	0.2	80*	0.33	46	0.5
Clc1ccc(-n2ncc3c(NCc4ccco4)ncnc32)cc1	/	/	-0.39	/	/
CCOC(=O)c1c(-c2ccc(C)o2)csc1NC(=S)NC(=O)N(C)C	0.8	18	-0.24	53*	0.5
Cc1c(C(=O)NCc2cccnc2)oc2ccc(S(=O)(=O)N3CC(C)CC(C)C3)cc12 (stereo unspecified)	0.9	8	/	26	0.7
CCSc1nnc(NC(=O)c2cc(C)nc3ccccc23)s1	0.9	7	-0.17	17	0.8
C/C(=N/Oc1nc(C)cc(C)n1)c1ccc(Br)cc1	0.5	53*	0.54	34	0.7
O=C(NCc1cccnc1)c1cnc2n(c1=O)CCS2	/	/	1.9	/	/
CCOC(=O)/C=c1\s/c(=C\c2ccc3c(c2)OCCO3)c(=O)n1CC(=O)NCC1CCCO1 (stereo unspecified)	0.3	73*	-1.2	58*	0.4
COc1ccc(Cc2ccc(OC)c(N)c2)cc1N	0.3	66*	-0.3	-6	1.1
SMILES	CYP2C19 act	CYP2C19 inh	Pyk2 oligo antag	CYP2C9 inhib	CYP2C9 act
COc1cccc(-c2noc(C3CCCN(C(=O)Cc4ccccc4)C3)n2)c1 (stereo unspecified)	0.7	30	-0.34	41	0.6
COc1cc(C(=O)Nc2ccc(N(C)C)cc2)cc(OC)c1OC	0.3	70*	-0.57	27	0.7
COc1ccccc1Cn1nnc2c(=O)[nH]c(C3CCN(C(=O)c4ccc(C)cc4)CC3)nc21	0.7	32	-1.6	66*	0.3
CC(C)CNC(=O)CN(C1CCCCC1)S(=O)(=O)c1ccccc1	0.4	58*	-1	92*	0.1
Cc1cc(N2CCC(C(=O)NC3CC3)CC2)nc(-c2ccccc2)n1	0.6	37	1.8	6	0.9
O=c1cc(C23CC4CC(CC(C4)C2)C3)[nH][nH]1	1.2	-21	0.49	56*	0.4
CCCCN(CC)Cc1ccc(CNC(=O)Nc2ccc(OCC)cc2)o1	1	4	2.4	12	0.9
Cc1cccc2cc(C(c3nnnn3CC3CCCO3)N3CCCc4ccccc43)c(=O)[nH]c12 (stereo unspecified)	0.7	28	-0.29	56*	0.4
O=C(OCc1ccccn1)c1ccc(COc2ccccc2Cl)o1	0.4	61*	1.6	26	0.7
COc1cc(CNCCSc2nnnn2C)cc(Br)c1OCc1ccc(F)cc1	0.2	76*	1.3	18	0.8
COc1ccc(S(=O)(=O)NC2CCCCC2)cc1C	0.4	60*	-1.9	-202	3*
COc1cccc(CSc2nc3ccccc3cc2C=O)c1	0.7	25	-0.66	64*	0.4
O=C(Nc1ccccc1N1CCOCC1)c1ccccc1NS(=O)(=O)c1ccc(F)c(F)c1	0.6	37	-1.2	81*	0.2
COC(=O)C1CSC(C(=O)OC)N1C(=O)Nc1ccc(Cl)c(Cl)c1 (stereo unspecified)	0.4	61*	0.28	67*	0.3
O=C(CCCn1c(=S)[nH]c2ccc(Br)cc2c1=O)N1CCN(c2ccccn2)CC1	0.3	70*	-1.4	55*	0.4
COc1cccc(-c2nnc(NC(=O)Cc3cccs3)s2)c1	1.1	-9	2.1	-16	1.2
CCOC(=O)/C(C#N)=C/c1ccc(OC(=O)c2ccco2)c(OCC)c1	/	/	-0.76	/	/
CCC(=O)Nc1ccc(-c2nc(-c3ccccc3)n(CC(=O)N3CCCCC3)n2)cc1	0.9	7	-0.16	35	0.7
O=C(CCCSc1nc(-c2ccco2)cc(C(F)(F)F)n1)Nc1ccc2c(c1)OCO2	0.5	48	0.47	79*	0.2
Cn1c(N2CCC(C(N)=O)CC2)nc2c1c(=O)n(Cc1cccc(Br)c1)c(=O)n2C	0.9	15	1.1	10	0.9
Cc1nc(NC(=S)NC(=O)c2cccs2)sc1C(=O)N(C)C	0.8	19	-0.2	30	0.7
O=c1cc(N2CCCCC2)c(-c2ccccc2)nn1Cc1cccc(Cl)c1	0.7	27	-1.5	20	0.8
Cc1ccc(OCC(=O)OCC(=O)c2c(N)n(C)c(=O)n(C)c2=O)cc1C	0.4	60*	0.12	24	0.8
CCC(C(=O)N1CCN(S(C)(=O)=O)CC1)c1ccccc1 (stereo unspecified)	0.2	83*	0.41	33	0.7

Source: PubChem (Sanford-Burnham Center for Chemical Genomics)
